Results on five molecules are retold here after PubChem BioAssay.

Molecules are shown by their SMILES. Results filed as inconclusive are left out. The source made the active and inactive calls.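 The calls were made as follows, unless noted: active = viability loss from added drug above about 55%, and viability with drug at most 40%, in both replicates (limit read from the data, passing the limit was not always enough); inconclusive = both conditions met in only one replicate; inactive = neither replicate meets both conditions.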

Assay [1] can be described thus: reducers of endogenous Her2 protein level, primary screen, SKBR3 breast tumor cells, AlphaScreen, ATP viability (AID 461;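 active = Her2 level under about 52% in both replicate screens, with viability over 70% of control, limit read from the data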;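 as to Her2 level: lower value means less Her2 protein in the cells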;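 as to viability: percent of carrier control wells set as 100% viability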). The note with it: 18-24 h, measured here: SKBR3 viability, ATP luminescence, at 10 µM. For orientation: In Alpha technology, singlet oxygen from a donor bead excites a nearby acceptor bead.
Assay [2] has as its target Receptor tyrosine-protein kinase erbB-2 (Homo sapiens) (UniProt P04626). The description is as above. The settings on record: 18-24 h, at 10 µM, stronger effect = lower value.
Assay [3] is described as follows: SK-BR-3 cell growth inhibitors, pilot screen, 24 h, human (AID 572;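 active = viability at or below 10% of carrier control in both of two separate runs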;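 also: compound exposure lasted between 18 and 24 h rather than exactly 24 h; 100% = carrier-treated control wells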). The note with it: SK-BR-3 viability, CellTiter-Glo luminescence, at 10 µM, stronger effect = lower value. In general terms: In ATP-based viability assays light output follows the ATP content of the culture.
A short description of assay [4]: HUVEC growth inhibition – cell-based, human, primary screen (AID 575;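 active = viability at or below 30% in both replicate assays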;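 also: 100% = median of untreated cell wells with 0.1% DMSO on each plate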). The note with it: HUVEC proliferation, CellTiter-Glo luminescence, 72 h; at 10 µM; stronger effect = lower value.
The nature of assay [5]: growth inhibitors of H69AR lung tumor, primary screen, human, duplicate replicates (AID 580;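 active = viability at or under a set limit in both replicates, limit being median viability minus 3 SD, cut at about 48% in these data, passing the limit was not always enough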;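 also: 100% = mean luminescence of untreated wells and 0% = no signal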). The note with it: H69AR lung tumor cells viability, ATP luminescence, 72 h; at 10 µM; stronger effect = lower value.
Assay [6] in a line: reversal of MRP1-mediated doxorubicin resistance, pilot screen, H69AR cells, doxorubicin co-treatment (AID 601). The note with it: CellTiter-Glo, 72 h, at 10 µM; for differential viability (reversal): stronger effect = higher value.
The nature of assay [7]: 384-well plate pilot, post-Golgi transport modulator project, inhibition of yeast transport mutant growth (AID 636; in the data active = inhibition above about 31%). The note with it: absorbance 615 nm, about 18 h, stronger effect = higher value.
Assay [8] in a line: growth suppression of yeast trafficking mutant, preliminary HTS, modulators of trafficking downstream of Golgi apparatus project, 1536-format plate, OD 615 nm (AID 637; in the data active = inhibition above about 30%). The note with it: yeast transport mutant growth, absorbance 615 nm, 18 h; stronger effect = higher value.
Assay [9] can be described thus: OD615 S. cerevisiae growth inhibition, permissive medium, pilot counter-assay, permissive growth control for S. cerevisiae lifespan shortening project (AID 705;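 active = growth inhibition above 25% in both replicates, a cutoff set 3 SD above the mean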). The settings on record: OD615, 24 h, at 10 µM, stronger effect = higher value.
Assay [10] can be described thus: Restrictive medium S. cerevisiae growth inhibition, OD615, pilot screen of yeast lifespan reduction project, restrictive growth control (AID 706;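 active = growth inhibition above a set limit, 3 SD over mean compound inhibition, in both replicates, cut at about 43% in these data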;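 also: modified DeaD lifespan yeast strain shifted to restrictive glucose medium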). The settings on record: OD615, 48 h, at 10 µM, stronger effect = higher value.
Assay [11] can be described thus: viability gain of MRP-1-high H69AR cells under doxorubicin, pilot screen, MRP-1 activator project, CellTiter-Glo, duplicate (AID 807;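 active = viability increase at or above a cutoff of the median across tested compounds plus 3 SD, cut at about 8.5% in these data, passing the limit was not always enough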;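 also: compound pretreatment 18-22 h then 72 h combined with doxorubicin; 0% = doxorubicin alone and 100% = vehicle without doxorubicin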). The note with it: H69AR viability with doxorubicin, CellTiter-Glo luminescence; at 10 µM; stronger effect = higher value.
The nature of assay [12]: growth suppression of beta-catenin knockout HCT116, pilot screen, human colon tumor cells (AID 823;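 active = cell viability at or below a set limit in both duplicate runs, the limit being the all-compound median minus 4 SD, cut at about 23% in these data, passing the limit was not always enough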;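 also: 0% = wells killed by 20 µM Hyamine and 100% = untreated DMSO cell wells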). The settings on record: CellTiter-Glo, 60 h, at 10 µM, stronger effect = lower value.
The nature of assay [13]: growth suppression of PTEN-deleted HCT116, pilot screen, cell-based, HCT116 clonal line, CellTiter-Glo (AID 824;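 active = viability at or below 27.92% in each of two runs, the all-compound median minus 4 SD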;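 also: 0% = 20 µM Hyamine control and 100% = vehicle cell control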). The settings on record: 60 h, at 10 µM, stronger effect = lower value.
The nature of assay [14]: inhibitors of the yeast RAM network, pilot screen, dse1pr::URA3 reporter, 5-FOA selection (AID 869;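 active = inhibition over a set limit, the all-compound mean plus 3 SD, in both replicate runs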;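 also: 0% = DMSO wells with no growth and 100% = 10 µM 1-NA-PP1 with full growth; RAM network block rescues cells from 5-FOA so hits raise OD615 growth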). The note with it: S. cerevisiae dse1pr::URA3 5-FOA growth, OD615, 2 d; at 10 µM; stronger effect = higher value; strain carries analog-sensitive mutant Cbk1 kinase.
Assay [15] can be described thus: RAM signaling pathway blockade in yeast – S. cerevisiae, Pdr1DBD-CYC8 efflux-inhibited sensitized strain, primary screen (AID 1298;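 active = RAM network inhibition above 8.4% in each of two replicates, 3 SD over the compound average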;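 also: 0% = DMSO untreated cells without growth and 100% = 10 µM 1-NA-PP1 full growth; higher means more yeast growth rescued from 5-FOA killing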). The settings on record: S. cerevisiae cbk1-as DSE1-URA3 strain, 5-FOA growth OD615, 2 d; at 50 µM; stronger effect = higher value.
Where [16] appears, read: H69AR cells + 2 uM doxorubicin, measured here: viability with 2 uM doxorubicin, stronger effect = lower value.
Setting [17] is: H69AR cells, compound alone cytotoxicity.

By viability is commonly meant a read-out of living cells in per cent, often relative to untreated cells. Broadly, the inhibition is the change of the read-out against control, counted positive when it falls.

Chain of Receptor tyrosine-protein kinase erbB-2 (Homo sapiens) (P04626 whole entry, looked up): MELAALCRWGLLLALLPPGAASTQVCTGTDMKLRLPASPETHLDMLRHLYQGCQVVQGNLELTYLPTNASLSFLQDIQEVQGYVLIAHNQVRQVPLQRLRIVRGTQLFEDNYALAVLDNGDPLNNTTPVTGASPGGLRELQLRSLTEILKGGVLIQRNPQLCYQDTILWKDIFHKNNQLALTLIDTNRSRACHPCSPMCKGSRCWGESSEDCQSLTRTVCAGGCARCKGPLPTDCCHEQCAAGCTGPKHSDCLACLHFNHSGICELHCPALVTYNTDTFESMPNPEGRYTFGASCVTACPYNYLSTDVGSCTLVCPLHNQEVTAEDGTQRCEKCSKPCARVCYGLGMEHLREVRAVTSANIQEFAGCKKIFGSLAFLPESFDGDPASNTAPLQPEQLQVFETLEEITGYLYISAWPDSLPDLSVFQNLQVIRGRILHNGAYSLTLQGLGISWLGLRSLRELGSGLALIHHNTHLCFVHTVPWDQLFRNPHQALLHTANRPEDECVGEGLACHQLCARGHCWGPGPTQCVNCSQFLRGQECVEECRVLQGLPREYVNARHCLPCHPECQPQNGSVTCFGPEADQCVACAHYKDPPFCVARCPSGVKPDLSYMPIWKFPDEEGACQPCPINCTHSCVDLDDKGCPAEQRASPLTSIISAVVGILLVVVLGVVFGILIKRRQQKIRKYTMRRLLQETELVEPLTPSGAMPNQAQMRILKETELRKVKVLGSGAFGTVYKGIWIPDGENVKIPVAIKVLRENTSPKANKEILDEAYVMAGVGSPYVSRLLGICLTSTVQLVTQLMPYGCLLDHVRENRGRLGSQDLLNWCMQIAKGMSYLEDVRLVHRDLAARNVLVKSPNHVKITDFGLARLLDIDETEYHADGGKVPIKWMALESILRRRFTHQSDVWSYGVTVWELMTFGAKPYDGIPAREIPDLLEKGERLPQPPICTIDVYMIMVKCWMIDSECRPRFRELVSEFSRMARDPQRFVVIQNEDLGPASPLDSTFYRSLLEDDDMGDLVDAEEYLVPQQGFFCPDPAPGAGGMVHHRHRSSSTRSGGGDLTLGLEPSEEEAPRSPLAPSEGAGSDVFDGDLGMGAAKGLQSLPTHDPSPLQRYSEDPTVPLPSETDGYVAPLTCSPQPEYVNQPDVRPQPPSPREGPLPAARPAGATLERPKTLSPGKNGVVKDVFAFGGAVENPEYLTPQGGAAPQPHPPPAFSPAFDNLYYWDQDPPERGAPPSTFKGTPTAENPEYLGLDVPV

For `C=CCn1c(SC(C)C(=O)NC2(C#N)CCCCC2)nnc1-c1ccc(OC)cc1` (stereo not given), the viability in [1] is 90%; in assay [3] it was 90% (inactive); in assay [4], 109% (inactive); in assay [5], 92.2% (inactive); in assay [6] (setting [16]), 78.3%; in [6] (setting [17]), 92.2%. The viability was 90% (inactive) in assay [12] and 87.7% (inactive) in [13]. The Her2 level in assay [2] is 73.5% (inactive). In [6] (H69AR cells + 2 uM doxorubicin), the differential viability (reversal) was 13.9% (inactive). Also, the inhibition in [7] was -7.07% (inactive); in [8] it was -5.25% (inactive); in assay [14], 1.29% (inactive). The results for the growth inhibition in assay [9] and in assay [10] were -4.51% (inactive) and -9.22% (inactive), respectively. Moreover, in assay [11], the viability increase was -2.25% (inactive). In addition, the RAM network inhibition in assay [15] is 0.47% (inactive).

`NC(=O)CSc1cn(CCNC(=O)c2cccs2)c2ccccc12`: the viability in assay [1] was 99.5%; in assay [3], 99.5% (inactive); in assay [4], 99.4% (inactive); in [5], 93.4% (inactive); in assay [6] (setting [16]) it was 91.9%; in assay [6] (setting [17]), 93.4%. The viability in assay [12] is 107% (inactive); in assay [13] it was 94.8% (inactive). Also, the Her2 level in assay [2] was 92.5% (inactive). For the same molecule, the differential viability (reversal) in [6] (H69AR cells + 2 uM doxorubicin) is 1.49% (inactive). Also, the inhibition in assay [7] is -4% (inactive); in assay [8] it was -2.83% (inactive); in [14], 1.34% (inactive). Besides, the results for the growth inhibition in assay [9] and in [10] were -14.1% (inactive) and -28% (inactive), respectively. Besides, in [11], the viability increase was -0.44% (inactive). The RAM network inhibition in assay [15] was 5.84% (inactive).

In the case of `COc1ccc(NC(=O)CSc2nnc(-c3ccccc3)n2N)cc1`, the viability in [1] is 97.5%; in assay [3] it was 97.5% (inactive); in assay [4] it was 94.7% (inactive); in assay [5], 93.6% (inactive); in assay [6] (setting [16]), 76.4%; in assay [6] (setting [17]), 93.6%. For the same molecule, the viability is 101% (inactive) in [12] and 108% (inactive) in assay [13]. For the same molecule, the Her2 level in [2] is 87.5% (inactive). The differential viability (reversal) in assay [6] (H69AR cells + 2 uM doxorubicin) was 17.2% (inactive). For the same molecule, the inhibition was -7.87% (inactive) in assay [7], -0.16% (inactive) in assay [8] and 1.12% (inactive) in assay [14]. In addition, the results for the growth inhibition in [9] and in [10] were 0.265% (inactive) and 3.57% (inactive), respectively. Further, the viability increase in assay [11] is 0.58% (inactive). In addition, the RAM network inhibition in [15] is 3.84% (inactive).

For `COc1ccccc1C(=O)OCn1nnc2ccccc2c1=O`, the viability in [1] was 96.5%; in [3], 96.5% (inactive); in [4], 78.8% (inactive); in [5], 99.5% (inactive); in [6] (setting [16]) it was 115%; in [6] (setting [17]), 99.5%. The viability in assay [12] was 95% (inactive); in assay [13], 91.2% (inactive). For the same molecule, the Her2 level in [2] was 98% (inactive). Also, the differential viability (reversal) in [6] (H69AR cells + 2 uM doxorubicin) was -15.4% (inactive). In addition, the figures for the inhibition in assay [7], in assay [8] and in assay [14] were -4.27% (inactive), 1.17% (inactive) and 0.655% (inactive), respectively. The growth inhibition in [9] is -11.2% (inactive); in assay [10], -10.4% (inactive). Besides, the viability increase in assay [11] was -0.53% (inactive). In addition, in [15], the RAM network inhibition was 0.92% (inactive).

Take `O=C(c1sc2ccccc2c1Cl)N(Cc1cccs1)C1CCS(=O)(=O)C1` (stereo not given): the viability in [1] was 100%; in assay [3], 100% (inactive); in [4], 73.2% (inactive); in assay [5], 85.5% (inactive); in assay [6] (setting [16]) it was 81.8%; in [6] (setting [17]), 85.5%. Moreover, the viability is 92.2% (inactive) in [12] and 86.5% (inactive) in [13]. The Her2 level in assay [2] was 100% (inactive). In addition, in [6] (H69AR cells + 2 uM doxorubicin), the differential viability (reversal) is 3.69% (inactive). Besides, the inhibition in assay [7] was 1.07% (inactive); in [8], 0.17% (inactive); in assay [14], 0.395% (inactive). In addition, the growth inhibition in [9] is -7.52% (inactive); in assay [10] it was -11.5% (inactive). Moreover, the viability increase in assay [11] is -4.05% (inactive). Besides, the RAM network inhibition in assay [15] is 7.16% (inactive).
